Screening data deposited in PubChem BioAssay by ICCB-Longwood Screening Facility, Harvard Medical School.
The full list was thinned out, with hits kept by preference.
Anaer choline gr: blocks anaerobic gram-negative growth on choline; Gram-negative bacterium anaerobic choline minimal medium, absorbance growth; stronger effect = lower value; calls only; 55,000 tested, 0.2% active; call rule not given here
Calls only; i = inactive; + = active, no number; ! = a repeat was not active.

SMILES	Anaer choline gr
CC(C)c1nnc(-c2ccc(S(=O)(=O)N3CCCC3)o2)o1	i
CCc1ccc(-c2[nH]c3ccccc3c2NC(=O)Nc2cccc(C(=O)OC)c2)cc1	i
COC(=O)c1ccccc1NC(=O)Cn1c(=O)c(CNc2ccccc2)cc2ccc(OC)cc21	i
CCOc1cccc(C2Nc3ccccc3-n3cc4c(=O)n(C)c(=O)n(C)c4c32)c1O (stereo not drawn)	i
Cc1cc(-c2c(C)sc(C)c2S(=O)(=O)Nc2cccc(Cl)c2)n[nH]1	i
CCCCNC(=O)c1cccc(-c2nccc(Oc3ccc(OC)cc3)n2)c1	i
Cc1ccc(NC(=O)CSc2nc(-c3ccc(C(C)C)cc3)no2)cc1	i
O=C(CC1CCCC1)N1CCN(Cc2noc(-c3ccccc3)n2)CC1	i
Cc1[nH]c(C)c(S(=O)(=O)N2CCC(C(=O)Nc3ccc(F)c(Cl)c3)CC2)c1C(=O)N1CCCC1	i
Cc1nn(C)c2nc(OC(C)C(=O)N3CCc4ccccc43)cc(-c3ccccc3)c12 (stereo not drawn)	i
CO[C@H]1/C=C/O[C@@]2(C)Oc3c(C)c(O)c4c(O)c(c(/C=N/N5CCN(C)CC5)c(O)c4c3C2=O)NC(=O)/C(C)=C\C=C\[C@H](C)[C@H](O)[C@@H](C)[C@@H](O)[C@@H](C)[C@H](OC(C)=O)[C@@H]1C	+!
Cn1c(=O)c(=O)n(CC(=O)NCCN2CCCC2)c2cccnc21	i
COc1ccc(CCNC(=O)CCc2nnc3c4cc(-c5ccc(C)c(C)c5)nn4ccn23)cc1OC	i
O=C(c1cc(S(=O)(=O)N2CCCC(C(=O)N3CCCCC3)C2)c[nH]1)N1CCCC1 (stereo not drawn)	i
Cc1[nH]c(C)c(S(=O)(=O)N2CCC(C(=O)Nc3ccc(F)cc3)CC2)c1C(=O)N1CCCC1	+
CC(C)(C)c1ccc(S(=O)(=O)/C=C/C#N)cc1	+
Cc1cccc(N2CCN(c3ccc(NC(=O)c4ccccc4Cl)c(C(=O)O)c3)CC2)c1C	i
COC1C=CO[C@@]2(C)Oc3c(C)c(O)c4c(O)c(c5c(c4c3C2=O)NC2(CCN(CC(C)C)CC2)N=5)=NC(=O)C(C)=CC=CC(C)C(O)C(C)C(O)C(C)C(OC(C)=O)C1C (stereo partly drawn)	i
CCn1c(C(=O)N2CCC(C(=O)NCCc3ccc(Cl)cc3)CC2)cc2occc21	i
CC[N+](CC)(CC)CCOc1cccc(OCC[N+](CC)(CC)CC)c1OCC[N+](CC)(CC)CC	i
Cc1cccc(C(=O)Nc2c(-n3cnnc3)nn(C)c2C)c1	i
CCc1ccc(NCc2cc3ccc(OC)cc3n(CC(=O)Nc3ccc4c(c3)OCO4)c2=O)cc1	+
CCOc1nc2c(c(C)nn2-c2ccc(C)cc2)c(C)c1CCC(=O)NC1CCCC1	i
CC(Sc1nnc(-c2ccncc2)o1)C(=O)Nc1ccc2c(c1)OCCO2 (stereo not drawn)	i
Cc1nc(-c2csc(S(=O)(=O)N3CCCC(C(=O)Nc4cccnc4)C3)c2)no1 (stereo not drawn)	i
SMILES	Anaer choline gr
O=S(=O)(c1ccc(Br)cc1)N1CCN(c2ccc(N3CCCC3)nn2)CC1	i
CCN(CC)CCCCN1c2ccccc2Oc2ccc(Cl)cc21	+
O=C(Cn1ccc2c(SCc3ccc(F)cc3)nccc21)NCc1ccc2c(c1)OCO2	i
Cc1ccc(-c2nnc(-c3cccnc3N3CCCC3)o2)cc1	i
Cc1ccc(S(=O)(=O)C=CC#N)cc1	i
CC(C)n1cnc2nc(CSc3ccc(NC(=O)COc4ccccc4)cc3)cc(=O)n21	i
CCOC(=O)c1ccc(NC2c3ncccc3C(=O)N2c2ccc(OC)cc2)cc1 (stereo not drawn)	i
Cc1[nH]c(C)c(S(=O)(=O)N2CCC(C(=O)N3CCN(C4CCCCC4)CC3)CC2)c1C(=O)N1CCCCC1	i
CCCC(=O)Nc1ccc(Nc2cc(N(C)C)nc(C)n2)cc1	i
Cc1ccc(NC(=O)CSc2nnc(-c3ccncc3)o2)cc1Cl	i
O=C(CSc1nnc(-c2ccncc2)o1)Nc1ccc2c(c1)OCO2	+
COC(=O)[C@@H](N)CSC/C=C(\C)CC/C=C(\C)CCC=C(C)C	i
CC(C)NC(=O)c1ccc2c(c1)nc(CN1CCN(S(=O)(=O)c3cc(F)cc(F)c3)CC1)n2C	i
CCCCCCCCCCC/C=C\C/C=C\CCCC(=O)O	+
CCc1ccc(NC(=O)N2CC=C(c3c[nH]c4ccccc34)CC2)cc1	i
Cc1cc(N2CCCC2)nc(N2CCN(S(=O)(=O)c3ccc(Br)cc3)CC2)n1	+
COC(=O)c1cccc(NC(=NCc2ccncc2)NC(=O)c2ccc3c(c2)OCO3)c1	i
CCOC(=O)c1ccccc1NC(=O)Cn1c(=O)c(CNc2ccc(C)cc2)cc2ccc(OC)cc21	i
Cc1cc(N2CCN(C)CC2)nc(N2CCN(S(=O)(=O)c3ccc(Br)cc3)CC2)n1	i
O=C(NCC(c1ccccc1Cl)N1CCCC1)c1cc(-c2ccc3c(c2)OCCO3)on1 (stereo not drawn)	i
CC(C)=CCC/C(C)=C/CC/C(C)=C/CSCC(=O)O	+
COc1cccc(C2Nc3ccccc3-n3cc4c(=O)n(C)c(=O)n(C)c4c32)c1OC (stereo not drawn)	i
